TRPV1 PAM: potentiators of human vanilloid receptor 1 (TRPV1); 0.02% of 320,000 active; AID 540277; Q8NER1; TRPV1-expressing cells, Fluo-8 calcium influx, capsaicin EC20 potentiation; potentiation, % at 8.33 µM; in the data active = potentiation above about 80%; inconclusive = between about 30% and that limit
Target sequence (Q8NER1 whole entry, looked up): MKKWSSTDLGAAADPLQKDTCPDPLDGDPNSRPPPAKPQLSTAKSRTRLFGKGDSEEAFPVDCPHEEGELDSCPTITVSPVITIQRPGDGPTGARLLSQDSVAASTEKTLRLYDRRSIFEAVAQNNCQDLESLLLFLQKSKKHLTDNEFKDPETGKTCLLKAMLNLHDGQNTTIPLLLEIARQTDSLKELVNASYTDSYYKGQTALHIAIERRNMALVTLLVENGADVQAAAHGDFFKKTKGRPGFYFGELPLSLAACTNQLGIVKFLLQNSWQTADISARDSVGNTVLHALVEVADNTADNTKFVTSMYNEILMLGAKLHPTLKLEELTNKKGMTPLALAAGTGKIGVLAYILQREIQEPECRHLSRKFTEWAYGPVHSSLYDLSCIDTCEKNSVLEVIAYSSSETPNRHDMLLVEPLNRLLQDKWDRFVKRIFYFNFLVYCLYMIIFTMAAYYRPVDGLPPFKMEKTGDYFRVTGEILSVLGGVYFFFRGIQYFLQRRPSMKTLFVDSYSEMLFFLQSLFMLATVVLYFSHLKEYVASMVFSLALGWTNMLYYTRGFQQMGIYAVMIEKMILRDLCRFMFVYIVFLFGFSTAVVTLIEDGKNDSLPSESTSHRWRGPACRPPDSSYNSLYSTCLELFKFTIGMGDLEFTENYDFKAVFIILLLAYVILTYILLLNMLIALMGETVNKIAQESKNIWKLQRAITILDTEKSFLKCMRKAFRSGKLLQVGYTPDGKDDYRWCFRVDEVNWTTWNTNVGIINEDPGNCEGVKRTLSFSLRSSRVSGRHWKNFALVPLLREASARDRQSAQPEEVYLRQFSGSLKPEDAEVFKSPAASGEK
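TRPV1-expressing cells were cultured overnight at 35.5C and loaded with Fluo-8 calcium dye for 40 to 90 min at room temperature. After a 10 s baseline, compound was added and calcium influx was read kinetically for 3 min (ex 480/em 520 nm).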
D1 ag: agonists of human D1 dopamine receptor. activation, % at 2 µM. 1% of 360,000 active. AID 504660. HEK293 T-REx D1 cells, calcium flux, agonist mode. P21728; in the data active = activation above about 30%
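Agonism was scored from calcium flux recorded over 180 s (1 read/s) after pintool compound addition, following a 10-cycle baseline. Cells were inducible force-coupled HEK293 TREx D1, plated overnight at 30 C and loaded with no-wash calcium dye.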
D1 potentiator: potentiators of human D1 dopamine receptor; HEK293 TREx D1 cells, calcium flux, dopamine EC20 potentiation; potentiation, % at 10 µM; 0.036% of 360,000 active; AID 504651; in the data active = potentiation above about 30%
D1 antagonist: human D1 dopamine receptor antagonism. P21728. HEK293 TREx D1 cells, calcium flux, dopamine EC80; stronger effect = lower value. activity change, negative = inhibition, % at 10 µM. 3.2% of 360,000 active; in the data active = activity change below about -30%
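After overnight tetracycline induction at 30 C, force-coupled D1 HEK293 cells took up a no-wash calcium dye at room temperature. Compounds were added and monitored 180 s, and the response to EC80 dopamine was then recorded.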
TRPV1 agonist: activates the human vanilloid receptor TRPV1 | AID 540275 | activation, % at 8.33 µM | 0.19% of 320,000 active | TRPV1-expressing cells, Fluo-8 calcium influx, agonist mode | Q8NER1; in the data active = activation above about 80%; inconclusive = between about 30% and that limit
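Cells expressing TRPV1 were dye-loaded with Fluo-8 and read kinetically: 10 s baseline, 3 min after compound (agonist portion), then 2 min after EC20 capsaicin (allosteric enhancer portion). Calcium-bound dye fluorescence at 480/520 nm.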
Numbers stand for hits; i = inactive; ? = inconclusive; nt = not tested or not shown. Only some compounds are listed: those with a hit (about 4.2% of all), similar ones and a draw of the others.

SMILES	TRPV1 PAM	D1 ag	D1 potentiator	D1 antagonist	TRPV1 agonist
CCc1ccc(NCc2cc3cc4c(cc3n(CC(=O)Nc3ccc(OC)cc3)c2=O)OCO4)cc1	nt	i	i	i	nt
COc1ccc(C)cc1-n1nnnc1SCC(=O)Nc1cc(C)on1	i	i	i	-51.1	i
CCN(CC)CCSc1nc2ccccc2n1Cc1ccccc1	i	i	i	-39	i
CCN(CC)S(=O)(=O)c1cccc(-c2nnc(SCCOc3ccccc3C)o2)c1	i	33.5	i	i	i
COc1cc([N+](=O)[O-])ccc1NC(=O)Cc1ccc(C)cc1	i	i	i	nt	i
COc1cc2c(cc1OC)C1C/C(=N\O)C(CC(C)C)CN1CC2 (stereo not given)	i	i	i	-67.4	i
CCc1ccc(-n2c(C)nc3cc(C(=O)NCCc4ccccc4)ccc32)cc1	nt	i	i	i	nt
O=Cc1cn(-c2ccccc2)nc1-c1ccc(F)cc1	i	i	i	i	?
CCN1CCN(C(c2ccccc2Cl)c2sc3nc(-c4ccco4)nn3c2O)CC1 (stereo not given)	nt	i	i	nt	nt
O=C(NCCc1ccc(F)cc1)C(=O)NCC(c1ccc2c(c1)OCO2)N1CCOCC1 (stereo not given)	nt	i	i	i	nt
CCc1ccc2ncc3c(-c4ccc(F)cc4)nn(CC(=O)NCc4ccccc4)c3c2c1	nt	i	i	i	nt
CCS(=O)(=O)c1ncc(Cl)c(C(=O)Nc2ccc(S(=O)(=O)N3CCCC(C)C3)cc2)n1 (stereo not given)	i	i	i	-36	i
COc1ccc2c(c1)CCc1c(C(=O)N3CCCc4ccccc43)noc1-2	i	i	i	i	i
COc1ccc(CNC(=O)C(=O)NCC(c2cccnc2)N2CCN(c3ccccc3)CC2)cc1 (stereo not given)	nt	i	i	i	nt
CC1CCCN(CCCNC(=O)c2ccc3c(c2)N(Cc2ccc(Cl)cc2)C(=O)c2ccccc2S3(=O)=O)C1 (stereo not given)	nt	60	i	-35	nt
N#C/C(=C\c1cn(Cc2ccc(F)cc2)c2ccccc12)C(=O)NCc1ccco1	i	i	i	-35.8	i
CCN(CC)c1ccc(NC(=O)c2sc3nc(-c4ccccc4)cn3c2C)cc1	nt	i	i	i	nt
CCOc1ccc(CNC(=O)c2cc3c(s2)-c2ccccc2OC3)cc1	nt	i	i	i	nt
C/C(N)=C(/C#N)C(=O)CSc1nnc(-c2ccc3c(c2)OCO3)o1	i	i	i	i	i
Cc1ccccc1C(=O)Nc1ccc(C(=O)OCc2cc(=O)n3nc(C(C)C)sc3n2)cc1	nt	i	i	i	nt
Cc1cc(-c2onc(C)c2C(=O)Nc2ccc(C(F)(F)F)cc2)no1	nt	i	i	i	nt
CCCCCCCCCCOC(=O)Cn1c(COc2ccc(OC)cc2)[n+](C)c2ccccc21	i	138.5	i	i	i
COc1cc(CCC(=O)OCC(=O)c2ccc[nH]2)cc(OC)c1OC	i	i	nt	-41.9	i
O=C(NCC1COc2ccccc2O1)c1ccc(NC(=O)c2ccco2)cc1 (stereo not given)	i	i	i	-30.2	i
Nc1ccc(/C=C/C(=O)c2cccs2)cc1	i	82	i	i	i
SMILES	TRPV1 PAM	D1 ag	D1 potentiator	D1 antagonist	TRPV1 agonist
COc1cc(CN(C(=O)c2ccc(OC(C)C)cc2)c2ccccn2)cc(OC)c1OC	nt	i	i	i	nt
Cc1ccc(CCNC(=O)CCc2cn(Cc3ccccc3C)c3ccccc23)cc1	nt	i	i	i	nt
CCc1ccc(NC(=O)C(C)OC(=O)c2cc(=O)[nH]c3ccc(S(=O)(=O)Nc4ccc(F)cc4)cc23)cc1 (stereo not given)	i	i	i	-36.9	i
O=C(c1ccc2c(c1)CCN2S(=O)(=O)c1ccc(Cl)cc1)N1CCN(c2ccccc2)CC1	nt	i	i	i	nt
CC(C)(C)c1ccc(OCCSc2nc(-c3cccs3)nc3cc(=O)[nH]n23)cc1	nt	i	i	i	nt
CC1CCCN(S(=O)(=O)c2ccc(NC(=O)CN3CCN(C)CC3)cc2)C1 (stereo not given)	i	i	i	i	i
CCN(CC)S(=O)(=O)c1ccc2c(c1)nc(CN(C)C(=O)Nc1ccc(C)c(F)c1)n2C	nt	i	i	-68	nt
Cc1cc(C)c(NS(=O)(=O)c2ccc(-c3cnc(C4CC4)o3)cc2)c(C)c1	nt	i	i	i	nt
Cc1cc2c(c(=O)n1-c1ccccc1)C1O[C@](c3ccsc3)(Cc3ccccc31)O2	i	i	i	i	i
CCN(CC(=O)Nc1c(F)cccc1F)C(=O)Cc1c(C)nc2ccccc2c1C	i	i	i	-48.7	i
O=C(Nc1ccc(N2CCOCC2)c(Cl)c1)c1ccc(Cl)cc1	i	i	i	-31	?
Cc1c(C(=O)Nc2ccncc2)sc2nc(-c3ccccc3)cn12	i	i	i	-34	90
N#C/C(=C\c1ccc(N2CCOCC2)o1)C(=O)NCC1CCCO1 (stereo not given)	i	i	i	i	i
Cc1nc2nc(-c3ccc(Cl)cc3Cl)nn2c(C)c1CCC(=O)Nc1ccc(F)cc1	nt	i	i	i	nt
CC(=O)c1cccc(NC(=O)CC2SC(N3CCCCC3)=NC2=O)c1 (stereo not given)	i	i	i	i	i
Cc1ccc(S(=O)(=O)N2CCOCC2)cc1NC(=O)CSc1nnnn1C	i	i	i	-35	i
O=C(NCc1cccc(F)c1)c1cccc(NC(=O)c2nsc3ccccc23)c1	nt	i	i	i	nt
Cc1cccc(Cn2ncc3c4sc(C)cc4n(C)c3c2=O)c1	nt	i	i	i	nt
CCOc1ccc(-n2nc3ccc(N)cc3n2)cc1	i	i	i	i	i
CC1=NN(c2ccccc2)C(=O)/C1=C\C=C\c1ccccc1	nt	i	i	i	nt
COc1ccc(OC)c(NC(=O)Nc2ccc(Cl)cc2)c1	i	i	i	-43	i
O=C(NNC(=O)c1ccc(NC(=O)c2ccccc2)cc1)c1ccccc1	i	59	i	i	i
Cc1ccccc1C(=O)Nc1ccnn1C1CCN(C(=O)c2ccoc2)CC1	i	i	i	-44.5	i
Fc1ccc(C(NCCc2ccc(Cl)cc2)c2nnc(-c3ccccc3)o2)c(Cl)c1 (stereo not given)	nt	64.4	i	i	nt
CCCN(CCC)CC(O)Cn1c2ccccc2c2ccccc21 (stereo not given)	i	31	i	i	i
SMILES	TRPV1 PAM	D1 ag	D1 potentiator	D1 antagonist	TRPV1 agonist
CCOc1ccc(NC(=O)C2CCN(S(=O)(=O)c3ccc4c(c3)CC(C)N4C(C)=O)CC2)cc1 (stereo not given)	i	i	i	i	i
COc1ccc(N2CCN(c3csc4ccc(Cl)cc4c3=O)CC2)cc1	nt	43	i	i	nt
CC(C)c1ccc(NC(=O)N2CCC(c3nc4ccccc4o3)CC2)cc1	i	i	i	i	97
CC(C)N=C(N)N=C(N)Nc1ccc(Cl)cc1	i	i	i	i	i
CC(OC(=O)c1c2c(nc3ccccc13)/C(=C\c1ccc3c(c1)OCO3)CCC2)C(=O)Nc1ccc(S(N)(=O)=O)cc1 (stereo not given)	i	i	i	i	?
CC(C)c1ccc(NC(=O)N2CCOCC2)cc1	i	i	i	i	95

Bioassay records (PubChem)
